# FBPA coupling cs = coupling enzyme interference in Giardia aldolase counter-screen. activity change, negative = inhibition, % at 58.2 µM, hits read low. hit rate 0.67% among 290,000. coupling enzyme system counterscreen, AmpLite Red fluorescence; in the data active = activity change below about -30%
#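 Counterscreen lacking aldolase: glyceraldehyde-3-phosphate coupling-enzyme reagent preincubated 10 min at RT with compound (at 57.5 uM final), then substrate/coupling system with AmpLite Red added; fluorescence read at 525/598 nm after 20 min RT.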
# Sfp inh = blocks B. subtilis Sfp PPTase activity. Q9F4F7. Biochemical Sfp PPTase activity, qHTS. Potency, µM, without a hit: largest response in the series, negative = inhibition, most hits filed as inhibitors. hit rate 3.5% among 310,000;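 note: the enzyme is Sfp with the accession as filed and its product quenches rhodamine fluorescence; potency is the fitted concentration of half-maximal effect; 0% = enzyme reaction without inhibitor and -100% = no enzyme wells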
#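 After 15 min at room temperature with compound, 15 nM Sfp received 5 uM rhodamine-CoA plus 12.5 uM BHQ-2-ybbR (50 mM Hepes pH 7.6, 10 mM MgCl2). Rate came from the fluorescence difference over 30 min, ex 525/em 598 nm.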
# Tau fluor cs = counter-screen for tau fibril formation inhibitors; tau K18 P301L Alexa594 fluorescence, heparin fibrillization; Potency, µM (highest dose often 57.7 µM), for the others: at the highest dose activity change, negative = decrease; hit rate 0.93% among 280,000; AID 1463; note: potency is the fitted concentration of half-maximal effect; nearly all actives have a fitted effect of over 55% in size
#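 Human K18 P301L tau (15 uM unlabeled plus 0.24 uM Alexa 594-labeled, final) in 100 mM sodium acetate pH 7 was mixed with compound and 20 uM heparin and incubated 6 hr at 37 C.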
# G9a block = inhibitors of human histone lysine methyltransferase G9a; G9a H3K9 monomethylation, AlphaScreen, 2 h; Potency, µM (series often up to 102 µM), without a hit: at the highest dose activity, negative = inhibition, most hits filed as inhibitors; hit rate 8.8% among 350,000; Q96KQ7; note: potency is the fitted concentration of half-maximal effect; nearly all actives have a fitted effect of over 75% in size
# Target sequence (Q96KQ7 913-1193 limits assumed): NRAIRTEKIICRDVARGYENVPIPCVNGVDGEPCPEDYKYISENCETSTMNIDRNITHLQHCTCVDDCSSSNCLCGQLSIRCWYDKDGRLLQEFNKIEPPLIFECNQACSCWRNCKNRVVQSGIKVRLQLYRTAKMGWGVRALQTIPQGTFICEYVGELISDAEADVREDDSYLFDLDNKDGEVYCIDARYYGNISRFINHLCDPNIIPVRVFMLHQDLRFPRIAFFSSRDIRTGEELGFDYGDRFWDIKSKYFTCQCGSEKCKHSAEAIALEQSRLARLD
#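 Chemiluminescent proximity detection of H3K9 monomethylation, read after 10 min bead incubation in the dark. Reaction: 20 nM G9a, 500 nM biotin-H3K9 peptide, 20 uM SAM cofactor, 2 h, room temperature, following 15 min enzyme-compound preincubation.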
# Tau fibril ThT = blocks human tau fibril formation measured by thioflavin T; hit rate 2.1% among 270,000; recombinant tau K18 P301L (four-repeat tau fragment), heparin-induced fibrillization, ThT fluorescence; Potency, µM (highest dose often 57.4 µM), inactives show at the top dose activity, negative = inhibition, most hits filed as inhibitors; note: potency is the fitted concentration of half-maximal effect; nearly all actives have a fitted effect of over 55% in size
# Target sequence (P10636 561-689 P618L limits assumed): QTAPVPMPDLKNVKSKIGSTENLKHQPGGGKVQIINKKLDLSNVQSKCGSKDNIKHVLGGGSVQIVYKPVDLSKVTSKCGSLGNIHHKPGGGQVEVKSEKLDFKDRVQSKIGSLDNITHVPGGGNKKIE
#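 Heparin-induced fibrillization of the P301L-mutant K18 repeat-domain fragment of human tau was followed by ThT binding in quantitative high-throughput format.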
# Tau fibril FP = blocks human tau fibril formation measured by polarization. Potency, µM (titrated, usually from 57.7 µM), inactives show at the highest dose activity, negative = inhibition, usual class: inhibitors. hit rate 0.39% among 280,000. P10636. K18 P301L tau heparin fibrillization, Alexa594 FP, 6 h; note: potency is the fitted concentration of half-maximal effect; nearly all actives have a fitted effect of over 55% in size
#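 Recombinant K18 P301L […], labeled with Alexa 594 at 0.24 uM over 15 uM unlabeled; heparin inducer 20 uM final; 37 C, 6 hr; FP endpoint.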
# Active calls of the source: *; ? = inconclusive; . = no result shown; ! = repeats disagree; [ ] = dose if it differs, or a comment. A selection: hits, their analogues and other compounds. The true share with any hit is near 11%. Unless noted, calls come from the whole dose curve; as a rule, active = well fitted curve in the direction sought with a large enough effect; inconclusive = small, poorly fitted or top-dose-only effect, or another doubt; inactive = no such curve, though single readings can be large; an effect the other way counts as inactive or inconclusive. Unless noted, % is set by controls: 0 for no effect and ±100 for the full control effect.
SMILES,FBPA coupling cs,Sfp inh,Tau fluor cs,G9a block,Tau fibril ThT,Tau fibril FP
CC1(C)Cc2c(sc(NC(=O)C(=O)N3CCCC3)c2C#N)CO1,0,?,.,28µM*,.,.
COc1ccc2c(c1OC)C(=O)N1c3ccccc3N=C(c3ccc([N+](=O)[O-])cc3)CC21 (centres undefined),-10,20µM*,-26%,?,20µM*,?
COc1ccc(/C=C2\CCCC3C2=NN(C(=O)CSc2n[nH]c(N)n2)C3c2ccc(OC)cc2)cc1 (centres undefined),-2,-4%,-21%,-20%,-1%,-2%
Cc1ccc(Nc2nc(CSc3nnc(-c4cccnc4)n3-c3ccccc3C)cs2)cc1,-1,-40%,9%,?,8%,7%
Cc1ccc2nc(N(CCN(C)C)C(=O)c3cc(Cl)sc3Cl)sc2c1,0,1%,-18%,?,?,7%
CCOc1cc(/C=C2/NC(=O)N(Cc3ccccc3F)C2=O)ccc1O,1,1%,?,-1%[59 µM],-13%,15%
Cc1ccccc1OCCC(=O)N1CCN(S(=O)(=O)c2ccc(Cl)cc2)CC1,.,.,.,45µM*,.,.
CC(C)(C)C(=O)CNCC(=O)C(C)(C)C,-6,-10%,0%,40µM*,-2%,-1%
Cc1cc(SCC(=O)c2ccc3c(c2)OCO3)nc2ccccc12,-1,?,?,?,?,-13%
Cc1[nH]c2ccccc2c1C1=NNC(=Nc2ccc(F)cc2)SC1,1,22µM*,11µM*[quencher],?,14µM*,?
CCN(CC)S(=O)(=O)c1ccc(C)c(NC(=O)CNCCN(C(C)C)C(C)C)c1,1,?,7%,7.9µM*,14%,3%
Cc1ccc(S(=O)(=O)NCC[C@@]2(C)C3CCC2(C)C(=O)C3)cc1 (some centres undefined),3,-6%,-17%,34%,-13%,-5%
Cc1ccccc1/C=N/n1c(-c2cc(-c3ccccc3)n[nH]2)n[nH]c1=S,0,56µM*,-20%,?,0%,-8%
CSCCC1(C(=O)O)NC(c2ccccc2O)C2C(=O)N(C(C)C)C(=O)C21 (centres undefined),1,79µM*,-2%,-7%,-9%,0%
N[C@@H](CSS(=O)(=O)O)C(=O)O,-77*,45µM*,-12%,-31%[59 µM],13µM*,18µM*
OCc1ccc(-c2ccc(-c3ccc(CO)s3)o2)s1,-1,-26%,?,1.6µM*,?,13%
CCCn1nc(C(=O)OCC(=O)Nc2ncc(Cl)c(C)c2Cl)c2ccccc2c1=O,4,6%,-1%,?,-4%,6%
CCOc1cc(C2C(C(=O)c3ccc(C)o3)=C(O)C(=O)N2CCc2ccccc2)ccc1O (centres undefined),-1,1%,-1%,45µM*,-8%,3%
Cc1ccc(C)c(-n2nnc(C(=O)Nc3ccc(Br)cc3)c2C)c1,.,.,-12%,?,1%,5%
c1ccc(Nc2ncnc3[nH]ncc23)cc1,0,6%,-4%,50µM*,.,11%
CCOC(=O)C1=C(O)C(=O)N(CCCn2ccnc2)C1c1ccc(OC)cc1 (centres undefined),-2,6%,5%,45µM*,5%,6%
CCOc1ccc(N2C(=O)CC(NCCc3ccc(S(N)(=O)=O)cc3)C2=O)cc1 (centres undefined),0,2%,-5%,25µM*,-13%,7%
Cc1ccccc1-c1ccc(Nc2ccc(N3CCOCC3)cc2)nn1,-12,?,?,?,14µM*,8%
Cc1cc(=O)oc2c(O)c(O)ccc12,-36*,45µM*,-27%,.,?,-23%
CCc1ccccc1OCCCCN1CCCCC1,-23,-1%,.,40µM*,.,.
SMILES,FBPA coupling cs,Sfp inh,Tau fluor cs,G9a block,Tau fibril ThT,Tau fibril FP
CCCCc1ccc(NC(=S)NCCN2CCOCC2)cc1,-1,6%,-5%,?,1%,1%
CC(=O)N1CCC2(CC1)C(C#N)=C(N)OC1=C2C(=O)CC(C)(C)C1,3,7%,5%,2%[59 µM],-7%,-1%
Cc1c(NC(=O)/C(C#N)=C/c2ccc(-c3cccc(Cl)c3)o2)c(=O)n(-c2ccccc2)n1C,3,-9%,-7%,?,13µM*,8%
CCOC(=O)c1cc(C(=O)Nc2sc3c(c2C#N)CCCC3)nn1C,1,35µM*,.,11µM*,.,.
CN(Cc1ccon1)C(=O)CC1C(=O)NCCN1CC(C)(C)C (centres undefined),-8,12%,-4%,45µM*,-13%,-4%
Nn1c(Cc2ccccc2F)nnc1SCn1nnc2ccccc2c1=O,0,3%,2%,25µM*,-6%,-2%
Cc1ccc2nc(-c3ccc(Cl)c(NC(=O)COc4cccc(C)c4C)c3)oc2c1,.,.,-6%,-1%[59 µM],-1%,3%
O=c1c(C(c2ccc(Cl)cc2)c2c(O)nc3n(c2=O)CCS3)c(O)nc2n1CCS2,8,-3%,8%,-23%[12.7 µM],?,?
CC(=O)c1ccc(N2CCN(c3ncccn3)CC2)c([N+](=O)[O-])c1,1,-11%,.,-9%,.,.
COC(=O)c1c(-c2cccs2)csc1NC(=O)c1cccc(Cl)c1,.,.,-25%,?,?,?
COc1ccc(C(=O)C2C3C4COC(O4)C(=O)C3C3C=Cc4ccccc4N32)c(OC)c1 (centres undefined),-17,79µM*,20µM*[fluorescent],.,20µM*,11µM*
C=C1CCN(C(Cc2ccccc2)C(=O)Nc2ccc(OC)cc2)S(=O)(=O)c2ccccc21 (centres undefined),-1,0%,.,.,.,.
Cc1ccc(C(=O)C2=C(O)C(=O)N(Cc3cccnc3)C2c2cccc([N+](=O)[O-])c2)o1 (centres undefined),0,0%,.,.,.,.
Cc1c([N+](=O)[O-])c(C(=O)Sc2ccc(Br)cc2)nn1C,1,-2%,-23%,25µM*,?,-1%
O=c1nc2s/c(=C\c3ccco3)c(=O)n2nc1Cc1ccc(F)cc1,-1,45µM*,-22%,?,?,?
COc1ccccc1C(=O)NCCNC(=O)c1ccc(C)nc1,-1,28%,.,15%,.,.
CC(=O)C1=C(O)C(=O)N(Cc2ccco2)C1c1ccccc1 (centres undefined),-7,56µM*,0%,50µM*,-4%,-3%
COC(=O)c1ccc(C2C(C(=O)c3cc4ccccc4o3)=C(O)C(=O)N2CCN2CCOCC2)cc1 (centres undefined),.,14%,.,?,.,.
COc1cc(/C=C/C(=O)C2C(=O)C=C(C)OC2=O)cc(OC)c1O (centres undefined),-7,-26%,-24%,50µM*,?,-7%
COc1ccc(CCNC(=O)CN2CCC(C)CC2)cc1OC,-1,-5%,2%,?,10%,-3%
Cc1nc(NC(=O)/C=C/c2ccccc2)n[nH]1,0,1%,-3%,19%[59 µM],16µM*,?
CC(=O)C1=C(O)C(=O)N(Cc2cccnc2)C1c1ccc(C(C)C)cc1 (centres undefined),9,13%,-10%,56µM*,-10%,2%

# Compound activity from PubChem BioAssay.
